Inhibition data for 92 compounds are collected here from PubChem BioAssay AID1903 (Southern Research Specialized Biocontainment Screening …, 2009).

Several values for one entry are separate records, joined by “and”; a condition that tells them apart may be missing. Equal entries are not always repeated. The campaign covered roughly 310,000 compounds. About 1,200 (0.39%) were called active. The rule behind the calls is not given here. Only a sample is shown. Results with a measured potency or affinity are listed apart.

Sequence of Large T antigen (Simian virus 40) (P03070 whole entry, looked up): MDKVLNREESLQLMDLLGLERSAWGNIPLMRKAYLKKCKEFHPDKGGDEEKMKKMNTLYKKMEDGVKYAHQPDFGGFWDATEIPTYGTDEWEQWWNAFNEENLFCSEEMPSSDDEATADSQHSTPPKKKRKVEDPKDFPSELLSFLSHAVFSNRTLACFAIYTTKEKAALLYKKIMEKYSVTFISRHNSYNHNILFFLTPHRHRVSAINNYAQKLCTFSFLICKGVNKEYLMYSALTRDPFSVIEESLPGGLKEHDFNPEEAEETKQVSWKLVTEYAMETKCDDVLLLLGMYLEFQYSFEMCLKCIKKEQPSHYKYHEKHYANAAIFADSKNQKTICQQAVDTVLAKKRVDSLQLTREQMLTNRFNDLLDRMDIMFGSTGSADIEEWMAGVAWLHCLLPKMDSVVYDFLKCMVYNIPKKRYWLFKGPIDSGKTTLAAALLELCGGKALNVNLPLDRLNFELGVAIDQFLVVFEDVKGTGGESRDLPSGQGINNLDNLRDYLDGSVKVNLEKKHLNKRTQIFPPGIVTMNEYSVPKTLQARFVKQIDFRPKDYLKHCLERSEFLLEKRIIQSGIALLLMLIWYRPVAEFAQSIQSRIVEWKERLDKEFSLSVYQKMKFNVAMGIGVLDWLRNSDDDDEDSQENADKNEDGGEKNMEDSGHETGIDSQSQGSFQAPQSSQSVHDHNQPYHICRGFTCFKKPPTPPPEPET

This experiment has as its target Large T antigen (Simian virus 40) (UniProt P03070). The experiment in a line: TAg ATPase/helicase activity blockers – biochemical (AID 1903). The settings on record: SV40 large T antigen ATPase/helicase inhibition assay; at 20 µM; active compounds read high.
`Cc1ccc(N(Cc2ccc(C(=O)Nc3c(C)n(C)n(-c4ccccc4)c3=O)cc2)S(C)(=O)=O)cc1C`: the inhibition was 9.36% (inactive).

As to `O=C1[C@@H]2Cc3c([nH]c4ccccc34)C(c3ccccc3)N2C(=O)CN1CCO` (some centres not stated), the inhibition is 9.64% (inactive). The value for `CCC(C)NC(=O)CCc1nnc2ccc(N3CCC(C)CC3)nn12` (configuration not stated) was 6.91% (inactive); that for `Cc1ccc(N=Nc2ccc(N)cc2C)c(S(N)(=O)=O)c1` was 10.1% (inactive); that for `O=S(=O)(O)c1cccc(N=Nc2c(O)ccc3ccccc23)c1` was 7.77% (inactive).

For the compound `Nc1cc(S(=O)(=O)O)cc([N+](=O)[O-])c1O`, the inhibition was 23% (inactive). Take `Oc1ccc(Cl)cc1N=Nc1ccccc1`: the inhibition was 8.08% (inactive). Then `C#CCOCCOCCOCCNc1nc(N2CCN(C(=O)C([C@@H](C)CC)n3cc(C(N)Cc4ccc(O)cc4)nn3)CC2)nc(N2CCN(C(=O)[C@H](CCC(=O)O)n3cc(C(N)Cc4ccc(O)cc4)nn3)CC2)n1` (some centres not stated), with 18.6% (inactive); and `CN(CC(=O)Nc1ccc(Cl)cc1)CC(=O)Nc1ccc(F)c(F)c1F`, with -109% (inactive). Then `O=C(NCc1ccccn1)C1CCCN(S(=O)(=O)c2cccc3nsnc23)C1` (configuration not stated), with 9.56% (inactive); and `O=C(c1ccc(Oc2ccc(C(F)(F)F)cc2[N+](=O)[O-])cc1)N1CCOCC1`, with 1.7% (inactive). Then `O=C(Nc1cccc(Br)c1)c1ccc(CN2CCc3ccccc3C2)cc1`, with 6.55% (inactive); and `Nc1nc(Nc2ccccc2)nc(N2CCOCC2)c1[N+](=O)[O-]`, with 0.42% (inactive); and `Nc1sc(-c2ccccc2)cc1C(=O)O`, with 4.81% (inactive). Turning to `COC(=O)c1cc(-c2ccccc2)sc1N`, the inhibition was 11.1% (inactive).

Turning to `CCOC(=O)c1cc(CC)sc1N`, the inhibition is 14.6% (inactive). As for `CCOC(=O)c1cc(-c2ccccc2)sc1N`, the inhibition was 6.85% (inactive). The value for `CC(OC(=O)c1oc2ccccc2c1CSC1CCCCC1)C(=O)NC(N)=O` (configuration not stated) was 6.96% (inactive); that for `Cc1[nH]c2ccc(C(=O)NCCCN3CCN(C)CC3)cc2c1C` was 15.6% (inactive). Then `O=C(/C=C/c1ccccc1)N1CCN(c2ccc([N+](=O)[O-])c(N3CCOCC3)c2)CC1`, with 9.06% (inactive).

In the case of `CC(=O)N1CCN(c2ccc(NCc3ccc(C)cc3)cc2)CC1`, the inhibition is 14.1% (inactive). Then `CCc1ccc(CNc2ccc(N3CCN(C(C)=O)CC3)cc2)cc1`, with 9.55% (inactive); and `CC(=O)N1CCN(c2ccc(NCc3ccccc3)cc2)CC1`, with 8.55% (inactive). Turning to `Cc1ccc(CNc2ccc(N3CCOCC3)cc2)s1`, the inhibition is 14.2% (inactive). Then `COc1ccc(CNC(=O)CCCn2nc(C)c3c(C)n(-c4ccccc4)nc3c2=O)cc1`, with 12.9% (inactive); and `CCOc1ccccc1-c1noc(CCC(=O)Nc2cccnc2)n1`, with 10.5% (inactive). The value for `COc1ccc(-c2c(-c3ccc(OCC(=O)NN)cc3O)n[nH]c2C)cc1OC` was 5.82% (inactive); that for `C=C(C)COc1ccc(-c2n[nH]c(C)c2-c2ccc(OC)c(OC)c2)c(O)c1` was 13.9% (inactive); that for `N#C[C@H]1C2OC2c2ccccc2N1C(=O)c1ccccc1` (some centres not stated) was 3.71% (inactive).

As to `O=c1cc(CO)oc(CN2CCN(c3ccccc3)CC2)c1O`, the inhibition was 3.29% (inactive). Then `COc1ccc(Cl)cc1NC(=S)Nc1cccnc1`, with 5.19% (inactive). The value for `CC(=O)O[C@]1(C(C)=O)CC[C@H]2[C@@H]3C[C@H](C)C4=CC(=O)CC[C@]4(C)[C@H]3CC[C@@]21C` was 21.1% (inactive) and 1.31% (inactive). Then `CC(=O)O[C@]1(C(C)=O)CCC2C3C=C(C)C4=CC(=O)CC[C@]4(C)C3CC[C@@]21C` (some centres not stated), with 6.68% (inactive); and `CC(=O)O[C@]1(C(C)=O)CC[C@H]2[C@@H]3C=C(C)C4=CC(=O)CC[C@]4(C)[C@H]3CC[C@@]21C`, with 24.3% (inactive) and 8.14% (inactive). For the compound `Cc1ccccc1NC(=O)CN1C(=O)COc2ccc(S(=O)(=O)N3CCCC3)cc21`, the inhibition is 2.93% (inactive). Then `O=C(Nc1ccncc1)Nc1ccc(Cl)cc1`, with 10.4% (inactive); and `Cc1cc(C(=O)NCc2ccco2)c2cc(F)ccc2n1`, with 5.22% (inactive); and `CCCCn1c(N)c(N(CCC(C)C)C(=O)c2cc(-c3ccco3)nc3ccccc23)c(=O)[nH]c1=O`, with 28.5% (inactive). With `CCOc1ccc(C(=O)NC2CC(=O)N(c3ccc4c(c3)OCCO4)C2)cc1` (configuration not stated), the inhibition was 30.1% (inactive). Then `Cc1ccc(/C=C/C(=O)c2ccc([N+](=O)[O-])o2)cc1`, with 24.6% (inactive). Then `COc1ccc(/C=C/C(=O)c2ccc([N+](=O)[O-])o2)cc1`, with 2.57% (inactive); and `COc1ccc(/C=C/C(=O)c2ccc([N+](=O)[O-])o2)cc1OC`, with 17.4% (inactive). As to `Cc1cccc(NC(=O)c2ccc([N+](=O)[O-])o2)c1C`, the inhibition was -1.78% (inactive). Then `O=C(/C=C/c1ccc(Cl)cc1)c1ccc([N+](=O)[O-])o1`, with 34.3% (inactive); and `Cc1cccc(/C=C/C(=O)c2ccc([N+](=O)[O-])o2)c1`, with 27.2% (inactive); and `CC(=O)CC1(C)OC(N)=C(C#N)C1(C#N)C#N` (configuration not stated), with 5.62% (inactive).

As for `N#Cc1ccc(C(=O)Nc2cc(-c3ccccc3)nn2-c2ccccc2)cc1`, the inhibition was 2.51% (inactive). Take `Cc1cc(-c2sccc2C)nc(-n2cccc2)n1`: the inhibition was 1.14% (inactive). As to `O=C1Nc2ccccc2Nc2ccccc21`, the inhibition was 0.33% (inactive). As to `Cc1ccc(N=C2CCCCCN2C)c(C#N)c1`, the inhibition is 15.4% (inactive). The value for `CCN(CC)CCC(=O)N1c2ccccc2CCc2ccc(NC(=O)OC)cc21` was 6.36% (inactive); that for `COC(=O)/C(=C\Nc1ccc(Cl)cc1Cl)NC(=O)c1ccc(Cl)cc1Cl` was 6.46% (inactive); that for `COc1ccc(/C=C2/SC(=S)N(n3c(C)ccc3C)C2=O)cc1` was 12.7% (inactive). `O=C(COc1cccc2cccnc12)N/N=C/c1ccccc1O`: the inhibition is 0.79% (inactive). On to `O=C(CSc1cccc2cccnc12)N/N=C/c1cccc(O)c1`, for which the inhibition is 3.2% (inactive). The value for `NNC(=O)c1ccc(CSc2cccc3cccnc23)cc1` was 8.28% (inactive). Then `O=C(CSc1cccc2cccnc12)N/N=C/c1ccc(F)cc1`, with 5.35% (inactive); and `O=C(N/N=C/c1ccccc1Br)c1ccc(CSc2cccc3cccnc23)cc1`, with 8.68% (inactive); and `O=C(CSc1cccc2cccnc12)N/N=C/c1ccncc1`, with 13.8% (inactive). The value for `COc1ccc(/C=N/NC(=O)COc2cccc3cccnc23)cc1OC` was 16.2% (inactive); that for `COc1cccc(/C=N/NC(=O)CSc2cccc3cccnc23)c1` was 14.4% (inactive); that for `COc1ccc(NC(=O)CN(C)C(=O)Cc2ccc3c(c2)OCCO3)cc1` was 4.23% (inactive). For the compound `CSCC(=O)N1CCc2ccc(NC(=O)c3ccccc3Cl)cc2C1`, the inhibition was 3.34% (inactive). The value for `COc1ccccc1NC(=O)CCS(=O)(=O)c1cc2c(cc1Cl)NC(=O)CO2` was -2.36% (inactive).

As to `Cn1nc(C(=O)NC2=NCCS2)ccc1=O`, the inhibition was 16.5% (inactive).

Take `CC1(C)CC(NC(=O)COc2ccc3ccccc3c2)CC(C)(C)N1`: the inhibition was 12.2% (inactive). Then `COc1ccc(NC(=O)CSc2nc3sc(C)cc3c(=O)n2C)cc1`, with 8.62% (inactive). Regarding `CC(CC(=O)NC(C)c1ccc2c(c1)OCCO2)c1ccccc1` (configuration not stated), the inhibition is 7.67% (inactive).

With `O=S(=O)(c1ccccc1OC(F)(F)F)N1CCN(c2ccnc3cc(Cl)ccc23)CC1`, the inhibition is 4.46% (inactive). Then `Cc1nc(=O)c(-c2ccccc2)c(C)n1Cc1ccccc1`, with 1.9% (inactive).

In the case of `O=C(COc1ccccc1[N+](=O)[O-])N/N=C/c1ccncc1`, the inhibition is 25.8% (inactive). As to `O=C(COc1ccccc1[N+](=O)[O-])N/N=C/c1ccc(O)c([N+](=O)[O-])c1`, the inhibition is 7.71% (inactive).

Turning to `Cc1cc2c(Nc3cccc(O)c3)ncnc2s1`, the inhibition is 26.2% (inactive). Then `Cc1cc2c(Nc3ccccc3)ncnc2s1`, with -2.89% (inactive); and `CCc1cc2c(NCc3ccccc3)nc(C)nc2s1`, with 17.6% (inactive); and `CCc1cc2c(Nc3ccccc3O)nc(C)nc2s1`, with 9.83% (inactive). Then `O=C(OCc1nnc(-c2ccccc2)o1)c1ccc(CO)cc1`, with 3.3% (inactive).

As for `CCO[C@H]1OC(C(=O)NCc2nc3ccccc3[nH]2)=C[C@@H](c2ccccc2)[C@@H]1CCCO`, the inhibition was 1.96% (inactive). Then `COc1ccc(C(=O)OCC(=O)c2c(N)n(C)c(=O)n(C)c2=O)cc1OC`, with -4.08% (inactive); and `CCOc1ccc(C(=O)OCC(=O)c2c(N)n(C)c(=O)n(C)c2=O)cc1OCC`, with 1.22% (inactive). Then `O=C(NC(=S)Nc1ccc(S(=O)(=O)N2CCCCC2)cc1)c1ccc(Cl)cc1`, with 1.56% (inactive); and `COC(=O)c1ccc(CN2C(=O)c3ccccc3C2=O)o1`, with 10.1% (inactive).

Take `CSc1nc(-c2ccccc2)nc(NC(=O)c2ccccc2)c1C(C)=O`: the inhibition is 5.31% (inactive). Then `COC(=O)C1=C[C@@H](C(=O)OC)[C@@H]2C3=C(C(=O)[C@]2(CC(C)C)NC(=O)c2ccccc2)[C@H](C)n2c(=O)n(-c4ccccc4)c(=O)n2[C@@H]3C1`, with 19.3% (inactive). The value for `C/C(=N\NC(=O)c1nnn(-c2nonc2N)c1-c1cccs1)c1cccnc1` was -7.39% (inactive); that for `CC1N(C)c2cccc3cccc(c23)N1C` was 32.1% (inactive); that for `CN1C(=O)N(C)c2cccc3cccc1c23` was 21.8% (inactive). Then `OC(COCc1ccc2c(c1)OCO2)CN1CCCCC1` (configuration not stated), with 4.66% (inactive).

Take `COc1ccc(S(=O)(=O)NNC(=O)Cc2csc(C)n2)cc1[N+](=O)[O-]`: the inhibition was 10.2% (inactive).

Consider `CCN1CCN(c2cc(C)c3cc(NC(=O)Cc4ccc(OC)c(OC)c4)ccc3n2)CC1`, for which the inhibition is 2.02% (inactive). Consider `CC1C(=O)OC(c2ccc(Br)cc2)C(C)(C)C1=O` (configuration not stated), for which the inhibition was 29.1% (inactive). The value for `CCOc1ccc2c(c1)C(c1ccccc1)=NNC(c1ccccc1)=N2` was 4.86% (inactive).
